# In the library only some 6% were active in any assay of this set; here they are far more common.
# VDR inh = vitamin D3 receptor (human) inhibition; P11473; VDR-SRC2-3 peptide fluorescence polarization, 2 h; Potency, µM, for the others: max response, negative = inhibition, usual class: inhibitors; 400,000 compounds, 0.93% hits
# Target sequence (P11473 whole entry, looked up): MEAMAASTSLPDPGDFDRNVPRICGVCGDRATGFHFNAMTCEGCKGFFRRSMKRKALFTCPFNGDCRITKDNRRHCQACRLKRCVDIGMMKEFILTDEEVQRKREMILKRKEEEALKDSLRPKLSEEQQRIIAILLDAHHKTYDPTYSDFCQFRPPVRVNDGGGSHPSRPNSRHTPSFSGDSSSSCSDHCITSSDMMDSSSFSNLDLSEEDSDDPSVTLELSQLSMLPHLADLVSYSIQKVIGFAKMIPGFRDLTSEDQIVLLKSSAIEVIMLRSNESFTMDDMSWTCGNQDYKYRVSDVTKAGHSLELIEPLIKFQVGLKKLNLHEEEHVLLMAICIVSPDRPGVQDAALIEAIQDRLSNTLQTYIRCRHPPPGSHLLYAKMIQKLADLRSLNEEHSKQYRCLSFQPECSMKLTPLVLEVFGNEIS
#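 VDR–SRC2-3 interaction, FP format. Cmpds 23 nl via pintool, brief spin, 2 h ambient incubation.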
# Tau fluor cs = counter-screen for tau fibril formation inhibitors; 280,000 compounds, 0.93% hits; AID 1463; Potency, µM (doses to about 57.7 µM), for the others: at the top dose activity change, negative = decrease; tau K18 P301L Alexa594 fluorescence, heparin fibrillization; further: nearly all actives have a fitted effect of over 55% in size
#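 Human K18 P301L tau (15 uM unlabeled plus 0.24 uM Alexa 594-labeled, final) in 100 mM sodium acetate pH 7 was mixed with compound and 20 uM heparin and incubated 6 hr at 37 C.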
# Tau fibril ThT = tau fibrillization inhibition (ThT binding). AID 1460. recombinant tau K18 P301L (four-repeat tau fragment), heparin-induced fibrillization, ThT fluorescence. P10636. Potency, µM (highest dose often 57.4 µM), for inactives: top-dose activity, negative = inhibition, actives largely listed as inhibitors. 270,000 compounds, 2.1% hits; further: nearly all actives have a fitted effect of over 55% in size
#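 Recombinant human tau K18 fragment […] carrying P301L, 15 uM unlabeled plus 0.24 uM Alexa 594-labeled, was fibrillized with 20 uM heparin in 100 mM sodium acetate pH 7 for 6 hr at 37 C; 30 uM ThT fluorescence read after 1 hr.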
# PLK1 PBD inh = inhibitors of human PLK1 polo-box domain binding; Plk1 PBD binding of FITC phosphopeptide, fluorescence polarization; Potency, µM, for the others: max response, negative = inhibition, actives largely listed as inhibitors; 360,000 compounds, 2.8% hits; AID 720504; further: series mostly up to about 57 µM; nearly all actives have a fitted effect of over 65% in size
# Sfp PPTase inh = Sfp phosphopantetheinyl transferase inhibition | Q9F4F7 | 310,000 compounds, 3.5% hits | Biochemical Sfp PPTase activity, qHTS | AID 1490 | Potency, µM, inactives show largest response in the series, negative = inhibition, usual class: inhibitors;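 further: the enzyme is Sfp with the accession as filed and its product quenches rhodamine fluorescence; 0% = enzyme reaction without inhibitor and -100% = no enzyme wells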
#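 Fluorescence-quenching assay: 15 nM Sfp-PPTase preincubated 15 min at room temperature with compound, then 5 uM rhodamine-CoA and 12.5 uM BHQ-2-labelled YbbR peptide added. Fluorescence (ex 525/em 598 nm) read at start and after 30 min; difference gives rate.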
# Tau fibril FP = tau fibrillization inhibition (FP); Potency, µM (doses to about 57.7 µM), for inactives: at the top dose activity, negative = inhibition, usual class: inhibitors; P10636; K18 P301L tau heparin fibrillization, Alexa594 FP, 6 h; 280,000 compounds, 0.39% hits; further: nearly all actives have a fitted effect of over 55% in size
#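 Steps: dispense K18 P301L tau (15 uM plus 0.24 uM Alexa 594 tracer, final) in pH 7 sodium acetate; add compound; add heparin (20 uM final); incubate 6 hr, 37 C; add ThT (30 uM final); after 1 hr ambient, read FP.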
# Starred values were filed as active, the others as inactive; u = inconclusive; x = no result given; [ ] = another dose, or the depositor's remark. The call rests on the fitted dose curve; in most records, active means well fitted curve in the direction sought with a large enough effect; inconclusive means small, poorly fitted or top-dose-only effect, or another doubt; inactive means no such curve, though single readings can be large; an effect the other way counts as inactive or inconclusive. Unless noted, on the % scale 0 is the no-effect control and ±100 the full control effect; potency means the concentration at half of the fitted maximal effect.
SMILES,VDR inh,Tau fluor cs,Tau fibril ThT,PLK1 PBD inh,Sfp PPTase inh,Tau fibril FP
COc1cc(/C=C/[N+](=O)[O-])ccc1OC(=O)c1cc2ccccc2oc1=O,u,x,x,13µM*,3.5µM*,x
COc1cccc(CN2CCc3nc(Nc4ccc5c(c4)OCCO5)ncc3C2)c1OC,9%,-26%,u,x,x,11%
O=C(/C=C\C=C/c1ccc2c(c1)OCO2)N1CCCCC1,0%,x,x,x,13%,x
O=C(CCl)Nc1c2c(nn1-c1ccccc1)CSC2,u,x,x,27µM*,15%,x
Cc1ccc(CSc2nc3cccnc3n2Cc2ccc(C(=O)NCCc3cccs3)cc2)cc1,1%,-17%,2%,x,x,-5%
Cc1cc2c(=Cc3ccc(N(C)C)cc3)c3ccccc3n2[n+]1C,-6%,x,x,13%,x,x
COc1cccc(-n2c(C)nn(CCOc3ccccc3)c2=O)c1,-21%,-7%,-9%,-9%,0%,-6%
COc1ccc(NC(=O)c2cc3ccccc3cc2OC)cc1,u,x,x,30µM*,14%,x
COc1ccc(/C=N/NC(=O)Cc2csc(Nc3cccc(C(F)(F)F)c3)n2)cc1C,-19%,18µM*[quencher],u,-2%,3%,u
COc1ccc2nc(Cl)c(C3CC(c4ccco4)=NN3C(=O)CCCC(=O)O)cc2c1 (stereo not given),0%,-8%,-11%,-9%,35µM*,-5%
CCN(Cc1ccccc1)S(=O)(=O)c1ccc(C(=O)N(CCCN(C)C)c2nc3cc4c(cc3s2)OCO4)cc1,-2%,x,x,0%,56µM*,x
CC(CN1CCN(C)CC1)OC(=O)c1cccc(F)c1 (stereo not given),2%,x,x,-13%,-8%,x
O=C1C=C(Nc2ccc(F)cc2)c2ccccc2C1=O,-15%,x,x,-4%,x,x
COc1ccc(NCc2cc3cc4c(cc3n(CC(=O)Nc3ccc(F)cc3)c2=O)OCCO4)cc1,22%,11µM*[quencher],-7%,x,x,u
COCCn1nnnc1C(c1cccs1)N1CCN2CCCC2C1 (stereo not given),-5%,-5%,1%,19µM*,11%,4%
Cc1ccsc1/C=C/c1ccc2cccc(O)c2n1,6%,u,u,-5%,50µM*,3%
COc1cc(/C=N/NC(=O)c2cccc(C(=O)N/N=C/c3ccc(O)c(OC)c3)n2)ccc1O,-20%,x,x,2%,-5%,x
CC(C(=O)OCC(=O)c1ccccc1)N1C(=O)c2ccccc2C1=O (stereo not given),u,4%,2%,30µM*,-8%,5%
CN(C)c1ccc(NC(=S)c2ccc3ccccc3n2)cc1,u,x,x,1.1µM*,7.1µM*,x
CCOc1ccc(Sc2cc(C(=O)NC(C)c3ccccc3)c3ccccc3n2)cc1 (stereo not given),5%,-13%,-4%,x,x,-5%
O=C(CCN1CCC2CCC(C2)C1)c1ccccc1 (stereo not given),71µM*,x,x,13µM*,x,x
CC(=O)c1sc(NCc2ccc(C)cc2)nc1C,24%,x,x,-23%,1%,x
Cn1c(CNC(=O)C(Cc2ccccc2)NC(=O)c2ccccc2F)cc(=O)n(C)c1=O (stereo not given),-14%,x,x,-22%,23%,x
Cc1ccc(F)cc1CNC(=O)C1CCC(=O)N(CCCN2CCCC2=O)C1 (stereo not given),-5%,x,x,-2%,6%,x
C(=N\NC1=Nc2cccc3cccc1c23)/c1ccccn1,-13%,u,2.8µM*,8%,45µM*,4%
CCCCN(CCCC)S(=O)(=O)c1ccc(N2CCCC2=O)c([N+](=O)[O-])c1,u,x,x,15µM*,x,x
CCC(=O)NCC(=O)OCC(=O)c1ccccc1,-26%,-4%,-7%,3µM*,0%,-4%
S=C(NCC1CCCO1)NC1CCCCC1 (stereo not given),10%,-1%,9%,-12%,11µM*,5%
c1ccc2sc(SSc3nc4ccccc4s3)nc2c1,-20%,x,x,x,56µM*,x

# Screens from PubChem BioAssay.
